Source: PubChem (National Center for Advancing Translational Sciences (NCATS))
Hits are enriched below; roughly 4.4% of the tested compounds scored in any of these assays.
USP1 inh – USP1/UAF1 (human) deubiquitinase inhibition; O94782; Potency, µM (top dose mostly 57.1 µM), for inactives: at the top dose activity change, negative = inhibition, usual class: inhibitors; 390,000 compounds, 0.23% hits; recombinant USP1/UAF1, Ub-Rhodamine cleavage fluorescence; AID 743255; active means well fitted inhibition curve with a large enough effect; inconclusive means small, poorly fitted or top-dose-only effect; inactive means no such curve, though single readings can be large or run the other way; further: potency means the concentration at half of the fitted maximal effect; on the % scale 0 is the no-effect control and ±100 the full control effect; nearly all actives have a fitted effect of over 60% in size
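High-throughput fluorogenic screen: 1nM USP1/UAF1 complex, Ub-Rho substrate 150nM final, 50mM HEPES pH 7.8 with 0.5mM EDTA, 0.1 mg/ml BSA, 1mM TCEP and 0.01% Tween-20.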
D1 PAM – potentiators of human D1 dopamine receptor; HEK293 TREx D1 cells, calcium flux, dopamine EC20 potentiation; P21728; potentiation, % at 10 µM; 360,000 compounds, 0.036% hits; AID 504651; in the data active means potentiation above about 30%; further: 0% is about no effect
Target sequence (P21728 whole entry, looked up): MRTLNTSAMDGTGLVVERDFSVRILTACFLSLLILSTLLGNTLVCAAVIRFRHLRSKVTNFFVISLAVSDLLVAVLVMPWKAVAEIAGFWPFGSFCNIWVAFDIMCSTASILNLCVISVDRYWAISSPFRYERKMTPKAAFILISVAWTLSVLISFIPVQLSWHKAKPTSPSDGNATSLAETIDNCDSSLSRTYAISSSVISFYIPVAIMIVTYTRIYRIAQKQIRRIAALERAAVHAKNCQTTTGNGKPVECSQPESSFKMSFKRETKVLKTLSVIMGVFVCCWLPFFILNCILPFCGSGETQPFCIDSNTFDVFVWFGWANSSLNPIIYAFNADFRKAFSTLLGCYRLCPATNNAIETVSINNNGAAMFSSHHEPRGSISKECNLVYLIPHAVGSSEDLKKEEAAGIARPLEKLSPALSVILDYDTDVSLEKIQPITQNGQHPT
TRHR enhancer – allosteric enhancers of human TRH receptor | TRHR cells, fluo-8 calcium fluorescence, EC20 TRH enhancement | enhancement, % at 2 µM | 360,000 compounds, 0.66% hits | AID 493056; in the data active means enhancement above about 30%; further: 0% is about no effect
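TRHR-expressing cells loaded with fluo-8 calcium dye were read kinetically (ex 480/em 530) during compound addition, then stimulated with an EC20 of TRH (10 nM final). Enhancement of the Gq-mediated intracellular calcium response was scored.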
TRHR ag – agonists of human TRH receptor | P34981 | TRHR cells, calcium flux fluo-8, FDSS agonist mode | activation, % at 2 µM | 360,000 compounds, 0.18% hits; further: 0% is about no effect
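Agonist-mode FDSS calcium read (Ex 480/Em 530, 1 s cycles) in 1536-well TRHR cells with fluo-8 dye, after 10-cycle baseline and 23 nL compound addition; TRH at EC20 (10 nM final) added afterwards for the enhancer phase.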
D1 ag – human D1 receptor agonism. P21728. HEK293 T-REx D1 cells, calcium flux, agonist mode. activation, % at 2 µM. 360,000 compounds, 1% hits; further: 0% is about no effect
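Agonism was scored from calcium flux recorded over 180 s (1 read/s) after pintool compound addition, following a 10-cycle baseline. Cells were inducible force-coupled HEK293 TREx D1, plated overnight at 30 C and loaded with no-wash calcium dye.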
D1 antag – antagonists of human D1 dopamine receptor. 360,000 compounds, 3.2% hits. AID 504652. HEK293 TREx D1 cells, calcium flux, dopamine EC80; active compounds read low. P21728. activity change, negative = inhibition, % at 10 µM; in the data active means activity change below about -30%; further: on the % scale 0 is the no-effect control and ±100 the full control effect
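Tetracycline-induced HEK293 T-REx cells with force-coupled D1 receptor were loaded with a no-wash calcium dye. Compound was added after a 10 s baseline and read kinetically for 180 s; EC80 dopamine was then added and calcium flux followed another 180 s.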
The depositor's hits bear a star. Unless noted, no stated cut-off is given here; in the data, active means activation above about 30%; inactive means the rest.

Results for Cc1cccc(C(=O)Nc2ccc(C(=O)OCc3cc(=O)n4c(C)csc4n3)cc2)c1 ?
USP1 inh: -26.8%; D1 PAM: 0.7; TRHR enhancer: -4.8; TRHR ag: -0.3; D1 ag: 7.1; D1 antag: -16.6

Results for Cc1cc(C)nc(N2CCCC(C(=O)NCc3cccs3)C2)n1 (centres undefined) ?
USP1 inh: 3.3%; D1 PAM: 1.4; TRHR enhancer: 30.3*; TRHR ag: -1.0; D1 ag: 0.8; D1 antag: -0.5

Results for CC(Sc1nnnn1-c1ccccc1)C(=O)Nc1ccc(N2CCN(C)CC2)cc1 (centres undefined) ?
USP1 inh: -6.6%; D1 PAM: -13.5; TRHR enhancer: 8.9; TRHR ag: -0.2; D1 ag: 10.1; D1 antag: -37.4*

How did N#C/C(=C\Nc1ccc2c(c1)OCCO2)c1nc(-c2ccccc2)cs1 do in these assays?
USP1 inh: -7.6%; D1 PAM: -7.5; TRHR enhancer: 2.3; TRHR ag: -0.2; D1 ag: 0.2; D1 antag: -41.8*

Results for CCCCCn1nc(C(=O)N(CCOC)c2c(N)n(CCCC)c(=O)[nH]c2=O)c2ccccc2c1=O ?
USP1 inh: -17.1%; D1 PAM: -4.8; TRHR enhancer: -5.5; TRHR ag: -0.2; D1 ag: -2.2; D1 antag: -2.6

What do the screens show for `N#C/C(=C\c1cc(Br)c(O)c(Br)c1)c1nc2ccccc2c(=O)[nH]1`?
USP1 inh: 28.2µM*; D1 PAM: 11.9; TRHR enhancer: 20.3; TRHR ag: 78.1*; D1 ag: 170.8*; D1 antag: 13.1

Results for O=C1c2ccccc2NC(c2ccccc2)N1c1ccc(O)cc1 (centres undefined) ?
USP1 inh: -1.1%; D1 PAM: -0.9; TRHR enhancer: -6.8; TRHR ag: -1.1; D1 ag: 0.7; D1 antag: -10.3

Results for O=C(C[n+]1cc(-c2ccccc2)n2c1CCC2)Nc1nc(-c2ccc(F)cc2)cs1 ?
USP1 inh: -4.7%; D1 PAM: -3.8; TRHR enhancer: -3.8; TRHR ag: -0.4; D1 ag: 0.9; D1 antag: -13.7

What do the screens show for `CN1CCN(c2ccc(S(=O)(=O)N3CCCCC3)cc2NC(=O)CCc2ccccc2)CC1`?
USP1 inh: -22.8%; TRHR enhancer: -2.0; TRHR ag: 4.0; D1 ag: 33.0*; D1 antag: 0.7

What do the screens show for `COc1ccc(S(=O)(=O)Nc2ccc3cn[nH]c3c2)cc1C`?
USP1 inh: 0.2%; D1 PAM: -1.1; TRHR enhancer: 39.3*; TRHR ag: -0.3; D1 ag: 4.0; D1 antag: 3.0

What do the screens show for `CC(C(=O)N(C)C1CCS(=O)(=O)C1)N1C(=O)/C(=C/c2ccc(F)cc2)SC1=S` (centres undefined)?
USP1 inh: -24.4%; D1 PAM: -4.6; TRHR enhancer: -6.2; TRHR ag: 3.5; D1 ag: 11.7; D1 antag: -41.6*

Results for NS(=O)(=O)c1cccc(NC(=O)CSc2nnnn2-c2ccccc2)c1 ?
USP1 inh: -23.9%; D1 PAM: 5.5; TRHR enhancer: 1.5; TRHR ag: 0.2; D1 ag: 1.0; D1 antag: 1.2

Results for Cc1oc(-c2ccc(Cl)cc2)nc1CN1CCC(C(=O)NCCCN2CCN(c3cccc(Cl)c3)CC2)CC1 ?
USP1 inh: -22.5%; D1 PAM: -3.4; TRHR enhancer: 9.7; TRHR ag: 0.2; D1 ag: 48.9*; D1 antag: -45.1*

How did CCOc1ccccc1NC(=O)CN1c2ccccc2S(=O)(=O)c2ccccc21 do in these assays?
USP1 inh: -1.7%; D1 PAM: -2.6; TRHR enhancer: 9.6; TRHR ag: -0.4; D1 ag: 14.8; D1 antag: 2.2

What do the screens show for `CCS(=O)(=O)NCCc1csc(-c2ccccc2)n1`?
USP1 inh: -3.3%; D1 PAM: 0.3; TRHR enhancer: 12.3; TRHR ag: 0.0; D1 ag: 1.6; D1 antag: 1.2

What do the screens show for `Cc1ccc(C(=O)NC(=S)N2CCN(c3ccccc3F)CC2)cc1`?
USP1 inh: -20.3%; D1 PAM: -4.0; TRHR enhancer: -4.1; TRHR ag: -0.4; D1 ag: 1.3; D1 antag: -42.3*

What do the screens show for `CN1CCN(c2ccc(NC(=O)c3ccccc3Br)cc2)CC1`?
USP1 inh: -18.0%; D1 PAM: -16.3; TRHR enhancer: 1.7; TRHR ag: 1.2; D1 ag: 3.2; D1 antag: -0.1

Results for Cc1oc(-c2cccc(Cl)c2)nc1CS(=O)(=O)CC(=O)NC(C)CCc1ccccc1 (centres undefined) ?
USP1 inh: -10.3%; D1 PAM: -1.2; TRHR enhancer: -5.2; TRHR ag: 0.5; D1 ag: 0.9; D1 antag: -3.7

How did N#CCc1nc2ccc(S(=O)(=O)N3CCOCC3)cc2s1 do in these assays?
USP1 inh: -1.8%; D1 PAM: 1.2; TRHR enhancer: 2.0; TRHR ag: 34.9*; D1 ag: 39.0*; D1 antag: 9.0

What do the screens show for `CC1=CC(C)(C)N2C(=O)C3(C(C#N)=C(N)Oc4cc(O)ccc43)c3cccc1c32` (centres undefined)?
USP1 inh: inconclusive; D1 PAM: -1.1; TRHR enhancer: 32.1*; TRHR ag: -0.4; D1 ag: 0.4; D1 antag: -2.0

What do the screens show for `CN(C1CCS(=O)(=O)C1)S(=O)(=O)c1ccccc1` (centres undefined)?
USP1 inh: -21.5%; D1 PAM: -1.4; TRHR enhancer: 30.2*; TRHR ag: -0.6; D1 ag: 0.1; D1 antag: -29.2

Results for CC[N+]1(C)CCC(=C2c3ccccc3CC(=O)c3sccc32)CC1 (centres undefined) ?
USP1 inh: -21.2%; D1 PAM: 5.4; TRHR enhancer: -1.4; TRHR ag: -0.1; D1 ag: 0.4; D1 antag: -4.7

How did Nc1c(C=C2C=CC(=O)C=C2)c(=O)nc2sc(CC(=O)N3CCOCC3)nn12 do in these assays?
USP1 inh: -14.2%; D1 PAM: -3.1; TRHR enhancer: -11.8; TRHR ag: 0.5; D1 ag: 2.2; D1 antag: -9.2

Results for Cc1c(C(=O)NCCc2ccc(Cl)cc2)sc2nc3n(c(=O)c12)CCCC3 ?
USP1 inh: -22.7%; D1 PAM: -0.5; TRHR enhancer: -1.8; TRHR ag: 21.6; D1 ag: 99.1*; D1 antag: -1.8

What do the screens show for `O=c1cc(-c2ccccc2)nc2n1Cc1ccccc1-2`?
USP1 inh: -16.1%; D1 PAM: -0.6; TRHR enhancer: 31.3*; TRHR ag: 0.6; D1 ag: 1.0; D1 antag: -5.3
